Experimental data from PubChem BioAssay (NCI).
Compounds without any hit were thinned out: in the full panel of roughly 79,000, 15% have a hit. No stated cut-off is given here; in the data, active means growth inhibition above about 70%; inactive means the rest.

What was measured:
[1] = NCI Yeast Anticancer Drug Screen. Data for the rad50 strain (AID 155);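 further: 0% = growth of vehicle-only cultures of the same strain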; settings: S. cerevisiae rad50 strain growth inhibition; at 50.0 µM; stronger effect = higher value
In short: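 Yeast carrying a defined DNA repair defect were exposed to test compounds, and growth was compared with vehicle-treated controls to give percent inhibition.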

[2] = NCI Yeast Anticancer Drug Screen. Data for the mec2-1 strain (AID 157); settings: S. cerevisiae mec2-1 strain, at 50.0 µM, stronger effect = higher value
In short: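 Growth inhibition is read against vehicle-treated controls after compound exposure of the mec2-1 yeast strain, which is defective in DNA damage repair or cell cycle control.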

[3] = NCI Yeast Anticancer Drug Screen. Data for the sgs1 mgt1 strain (AID 161);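 further: 0% = growth of cultures given vehicle only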; settings: S. cerevisiae sgs1 mgt1 strain, at 50.0 µM, stronger effect = higher value
In short: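 Growth of a repair-deficient yeast mutant was monitored after compound treatment and expressed as inhibition relative to vehicle-treated cultures.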

[4] = NCI Yeast Anticancer Drug Screen. Data for the cln2 rad14 strain (AID 165);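 further: 0% = growth equal to vehicle treated cultures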; settings: S. cerevisiae cln2 rad14 strain, at 50.0 µM, stronger effect = higher value
In short: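 Growth inhibition, relative to vehicle-treated controls, is the read-out. The test organism is a yeast strain with defined genetic alterations, cln2 rad14.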

[5] = NCI Yeast Anticancer Drug Screen. Data for the bub3 strain (AID 167); settings: S. cerevisiae bub3 mutant strain, at 50.0 µM, stronger effect = higher value
In short: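 Compounds were applied to a genetically altered yeast strain carrying a cell-cycle control defect. Growth inhibition was scored against vehicle-treated controls.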

[6] = NCI Yeast Anticancer Drug Screen. Data for the mlh1 rad18 strain (AID 175); settings: S. cerevisiae mlh1 rad18 strain growth inhibition; at 50.0 µM; stronger effect = higher value
In short: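 Cells of a genetically altered yeast strain, deficient in DNA damage repair, were treated with compound. Their growth was then compared with that of vehicle-treated cultures to give inhibition.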

Measured: growth inhibition

CCc1n[nH]c(=S)n1/N=C/c1ccc(-c2ccc([N+](=O)[O-])cc2)o1
inactive: [1] 14.6% | [2] -17.6% | [3] -14% | [4] 9.85% | [5] -14.1% | [6] 10.3%

CC1=NN(C(=O)c2ccc(Cl)cc2)C(=O)/C1=C/c1ccco1
inactive: [1] -8.85% | [2] -28.9% | [3] -22.6% | [4] 9.25% | [5] -2.7% | [6] -24.1%

CCN(CC)C(=N)N
inactive: [1] -11.6% | [2] -1.55% | [3] -27.2% | [4] -34.2% | [5] -22% | [6] -14.4%

Nc1cc(=O)n(C2CC(O)C(CO)O2)cn1 (configuration not stated)
inactive: [1] 7.25% | [2] 2.05% | [3] 11.5% | [4] 1.95% | [5] -13.3% | [6] 5.6%

O=[N+]([O-])c1ccc(Cl)c(OCCBr)c1
inactive: [1] 0% | [2] 3.15% | [3] -2.05% | [4] 1.15% | [5] 31.9% | [6] 9%

CCN(Cc1cc(Nc2ccnc3cc(Cl)ccc23)ccc1O)C(=O)N1CCN(C)CC1
inactive: [1] 10.7% | [2] 6.1% | [3] 20.5% | [4] 15.8% | [5] -7.55% | [6] 11.1%

CCOC(=O)c1c(O)c(Cc2ccccc2)c(=O)n2c1[nH]c1cc(C)c(C)cc12
inactive: [1] 26.6% | [2] 26.2% | [3] 12.2% | [4] 15.5% | [5] -0.95% | [6] -1%

O=C(O)CCS(=O)(=O)CCC(=O)O
inactive: [1] -8.4% | [2] 0.8% | [3] -21.4% | [4] -30% | [5] 8.6% | [6] 22.8%

CCOCC(OCC)OCC
inactive: [1] -4.1% | [2] 0.45% | [3] -2.55% | [4] 22.9% | [5] -5.45% | [6] 6.7%

CCCCCCCCCCOC(=O)C(C)O (configuration not stated)
inactive: [1] 8.4% | [2] 2.95% | [3] 5.35% | [4] 5.55% | [5] -16.3% | [6] -4.75%

c1ccc(C2=NN3CN(N2)c2ccccc2OCCCOc2ccccc23)cc1
inactive: [1] -25.2% | [2] 2.05% | [3] -5.55% | [4] 12.8% | [5] 18.3% | [6] 6.25%

C=C1C(=O)O[C@H]2C[C@@H]1C(=O)CC(C)CCCC(C)=CCC[C@@]2(C)O (some centres not stated)
inactive: [1] 24.4% | [2] 7.65% | [3] 15.2% | [4] 11.2% | [5] -0.1% | [6] -49.4%

Nc1ncc(C(=O)O)c(N)n1
inactive: [1] 15.8% | [2] 4.6% | [3] 3.75% | [4] -19.2% | [5] -12.3% | [6] 33.6%

CC(C)CCCC(C)C1CCC2C(CC(=O)O)C(C3(C)CCC(O)CC3=O)CCC2(C)C1 (configuration not stated)
inactive: [1] 23.9% | [2] 27.1% | [3] 25.9% | [4] 8.35% | [5] 1.85% | [6] 33%

COc1ccc(CC2=c3cc(OC)c(OC)cc3=CCN2)cc1OC
inactive: [1] 12.1% | [2] 4.5% | [3] 9.7% | [4] 12.2% | [5] -2.85% | [6] -5.75%

O=C(O)CCn1ccc2ccccc21
inactive: [1] 3.65% | [2] -0.55% | [3] 4.8% | [4] 5.9% | [5] 3.1% | [6] 1.6%

CCO/C=N\c1c(C#N)c(CC#N)nn1C
inactive: [1] -3.55% | [2] -12% | [3] -8.65% | [4] -27.9% | [5] -1.75% | [6] -13.4%

CCOP(=O)(OCC)/C(C#N)=C\c1ccc(N(C)C)cc1
inactive: [1] 13.5% | [2] 6.3% | [3] 10.2% | [4] -13.7% | [5] 6.35% | [6] -0.65%

O=C(O)CN1CCN(CC(=O)O)CCN(CC(=O)O)CCN(CC(=O)O)CC1
inactive: [1] -7.95% | [2] -0.55% | [3] 2.9% | [4] -17.6% | [5] 20.4% | [6] 21.6%

CC(=O)O[C@H]1[C@@H]2[C@@H]3[C@@H](C[C@H]1C)[C@@H](C)CO[C@@]1(C)CC/C=C(/C)C[C@@H]2O[C@@H]31
inactive: [1] -3.9% | [2] -1.75% | [3] 0.15% | [4] -19.1% | [5] -12.8% | [6] -8.95%

O=S(=O)(O)c1cc(N=Nc2cc(S(=O)(=O)O)c3cccnc3c2O)ccc1/C=C/c1ccc(N=Nc2cc(S(=O)(=O)O)c3cccnc3c2O)cc1S(=O)(=O)O.[Cu+2].[Na+]
inactive: [1] 18.5% | [2] 18.2% | [3] 34.6% | [4] 25% | [5] -11.2% | [6] 9.25%

COc1ccc(C2OC3=C(Nc4ccc(Cl)cc4N3)C2=O)c(OC)c1 (configuration not stated)
inactive: [1] -9.1% | [2] -30.9% | [3] -28.1% | [4] -29.9% | [5] -42.2% | [6] -28.8%

O=C1C=CC2(C=C1)OCC(=O)O2
inactive: [1] 6.15% | [2] 10.2% | [3] 3.25% | [4] 4.65% | [5] -3.1% | [6] 0.5%

CCCCCCCCCCCCN(CC(O)C(O)C(OC1OC(CO)C(O)C(O)C1O)C(O)CO)C(=O)CCCCCCCCCCC (configuration not stated)
inactive: [1] -2.7% | [2] -19.2% | [3] 17.7% | [4] 0.4% | [5] 4.3% | [6] -50.5%

CCOC(=O)/C(C(C)=O)=C1\C(=O)c2ccccc2-c2ccccc21
inactive: [1] 21.6% | [2] 3.5% | [3] 2.8% | [4] -19.2% | [5] 12.9% | [6] 12.5%

CCCCCCCCCC1OCCC(C)O1 (configuration not stated)
inactive: [1] 20.2% | [2] 9.95% | [3] -0.6% | [4] -20.9% | [5] 9.5% | [6] 21.2%

O=C1OC(c2ccc(Cl)cc2)=C/C1=C/c1ccccn1
inactive: [1] -1.4% | [2] 10% | [3] 5.2% | [4] -34% | [5] 4.55% | [6] 11.3%

COC(=O)CC(c1ccc2c(c1)OCO2)N1CCCCC1 (configuration not stated)
inactive: [1] 7.35% | [2] -12.9% | [3] -11.7% | [4] -22.9% | [5] -1% | [6] 11.2%

COc1ccc(CCN2C(CC(=O)c3ccccc3)CCCC2CC(=O)c2ccccc2)cc1 (configuration not stated)
inactive: [1] -29.6% | [2] -29.1% | [3] -23.8% | [4] -0.8% | [5] -17.5% | [6] -18.7%

CC(=O)Nc1nc(NC(C)=O)c2nc(CCN(C)c3ccc(C(=O)O)cc3)cnc2n1
inactive: [1] -9.05% | [2] -18.4% | [3] -5.6% | [4] -5.25% | [5] -40.5% | [6] 2.15%

CCCCCCCC#CC1(CCCC)Sc2ccccc2N1C (configuration not stated)
inactive: [1] 15.3% | [2] 6.15% | [3] 0.75% | [4] 8.05% | [5] 6.35% | [6] 19.8%

NC(Cc1ccccc1)C(=O)Nc1cccnc1 (configuration not stated)
inactive: [1] -17.4% | [2] 15.2% | [3] 7.75% | [4] -44.6% | [5] 15.8% | [6] -5.75%

C=CCOC(=O)/C=C/C
inactive: [1] 7% | [2] 2.7% | [3] -4.05% | [4] -11.3% | [5] -2.55% | [6] -1.35%

NC(=S)n1nc(-c2ccccc2)c(N=Nc2ccccc2[N+](=O)[O-])c1-c1ccccc1
inactive: [1] 13.2% | [2] 2.5% | [3] -3.15% | [4] -35.6% | [5] 3.6% | [6] 9.45%

CC(C)NC(=O)OCc1c(COC(=O)NC(C)C)c2n(c1-c1ccc(Cl)c(Cl)c1)CCS2(=O)=O
inactive: [1] -0.5% | [2] 2.2% | [3] 4.5% | [4] -36.1% | [5] -1.95% | [6] 8.15%

O=C(c1ccccc1)C1(c2ccccc2)C(C(=O)c2ccccc2)(c2ccccc2)S1(=O)=O (configuration not stated)
inactive: [1] -19.8% | [2] -13.5% | [3] -8.05% | [4] -38.8% | [5] -6.6% | [6] -15.3%

CNC1C(CO)OC(n2cnc3c(N)ncnc32)C1O (configuration not stated)
inactive: [1] 1.85% | [2] -9.55% | [3] 3.75% | [4] -60.8% | [5] 2.75% | [6] -13.2%
